# Experimental data from ChEMBL document CHEMBL5308504, “Tm Shift (DSF) assay results for EUbOPEN Chemogenomics Library” (2023).
# Key:
# Details in all cases: Compound concentration 20.0 uM, Protein concentration 2.0 uM, Result type QC Liability
# [1] = biological target: Tyrosine-protein kinase ABL1 (Homo sapiens) (UniProt P00519)
# [2] = biological target: Cyclin-dependent kinase 2 (Homo sapiens) (UniProt P24941)
# [3] = biological target: Casein kinase I isoform delta (Homo sapiens) (UniProt P48730)
# [4] = biological target: Glycogen synthase kinase-3 beta (Homo sapiens) (UniProt P49841)
# [5] = biological target: Mitogen-activated protein kinase 1 (Homo sapiens) (UniProt P28482)
# [6] = biological target: T1, Aurora kinase A (Homo sapiens) (UniProt O14965)
# T1 sequence (whole entry): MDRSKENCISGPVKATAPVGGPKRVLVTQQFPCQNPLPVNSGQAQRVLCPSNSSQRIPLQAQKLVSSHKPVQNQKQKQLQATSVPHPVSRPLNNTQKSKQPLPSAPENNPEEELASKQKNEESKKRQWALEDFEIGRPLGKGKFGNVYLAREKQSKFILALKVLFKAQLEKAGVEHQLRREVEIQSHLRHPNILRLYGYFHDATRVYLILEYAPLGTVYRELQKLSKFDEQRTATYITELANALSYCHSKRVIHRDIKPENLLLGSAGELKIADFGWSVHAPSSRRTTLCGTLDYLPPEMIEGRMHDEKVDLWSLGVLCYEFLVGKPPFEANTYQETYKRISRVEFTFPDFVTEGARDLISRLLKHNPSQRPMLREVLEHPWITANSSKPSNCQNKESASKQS
# Glycogen synthase kinase-3 beta (Homo sapiens), sequence (P49841 whole entry, looked up): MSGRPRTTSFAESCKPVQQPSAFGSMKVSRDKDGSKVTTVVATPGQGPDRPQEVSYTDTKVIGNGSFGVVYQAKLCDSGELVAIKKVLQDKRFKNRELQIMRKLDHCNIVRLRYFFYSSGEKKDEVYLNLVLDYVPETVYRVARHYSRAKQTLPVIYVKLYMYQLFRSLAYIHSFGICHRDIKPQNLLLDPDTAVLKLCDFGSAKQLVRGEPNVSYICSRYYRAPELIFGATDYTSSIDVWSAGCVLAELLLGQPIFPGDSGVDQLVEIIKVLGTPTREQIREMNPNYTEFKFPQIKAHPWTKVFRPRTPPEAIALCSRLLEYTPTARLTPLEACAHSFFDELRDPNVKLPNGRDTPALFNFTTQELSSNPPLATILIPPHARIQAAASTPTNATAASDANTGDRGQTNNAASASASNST
# Tyrosine-protein kinase ABL1 (Homo sapiens), sequence (P00519 whole entry): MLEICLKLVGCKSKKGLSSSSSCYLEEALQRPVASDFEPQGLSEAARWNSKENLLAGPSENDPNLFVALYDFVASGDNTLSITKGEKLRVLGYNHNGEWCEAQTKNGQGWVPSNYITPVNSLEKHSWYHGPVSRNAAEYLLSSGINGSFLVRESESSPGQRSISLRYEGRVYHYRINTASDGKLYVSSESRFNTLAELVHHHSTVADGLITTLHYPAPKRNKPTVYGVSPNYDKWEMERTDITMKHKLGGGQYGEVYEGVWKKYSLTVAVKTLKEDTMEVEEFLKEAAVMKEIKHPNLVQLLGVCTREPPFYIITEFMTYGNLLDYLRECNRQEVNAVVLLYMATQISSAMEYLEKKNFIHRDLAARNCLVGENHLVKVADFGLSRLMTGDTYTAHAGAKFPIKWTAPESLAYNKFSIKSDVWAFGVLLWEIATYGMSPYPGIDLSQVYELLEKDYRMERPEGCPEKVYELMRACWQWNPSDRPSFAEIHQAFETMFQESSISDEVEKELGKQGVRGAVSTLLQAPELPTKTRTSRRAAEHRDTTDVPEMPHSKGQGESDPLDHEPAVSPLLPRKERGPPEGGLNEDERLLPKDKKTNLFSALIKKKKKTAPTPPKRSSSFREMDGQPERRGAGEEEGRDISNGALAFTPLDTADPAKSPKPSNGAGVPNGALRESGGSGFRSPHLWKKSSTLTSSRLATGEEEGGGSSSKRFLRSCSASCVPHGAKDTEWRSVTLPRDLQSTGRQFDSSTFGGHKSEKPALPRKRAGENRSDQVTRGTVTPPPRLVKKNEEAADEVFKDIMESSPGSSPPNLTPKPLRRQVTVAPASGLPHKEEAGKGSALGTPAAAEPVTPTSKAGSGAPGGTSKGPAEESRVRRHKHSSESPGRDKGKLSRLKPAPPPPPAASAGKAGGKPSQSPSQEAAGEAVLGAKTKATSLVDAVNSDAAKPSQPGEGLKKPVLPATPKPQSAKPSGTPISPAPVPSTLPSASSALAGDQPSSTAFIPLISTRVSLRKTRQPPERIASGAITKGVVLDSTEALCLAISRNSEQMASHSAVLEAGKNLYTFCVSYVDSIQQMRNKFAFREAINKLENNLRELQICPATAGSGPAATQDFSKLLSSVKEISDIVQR
# Mitogen-activated protein kinase 1 (Homo sapiens), sequence (P28482 whole entry): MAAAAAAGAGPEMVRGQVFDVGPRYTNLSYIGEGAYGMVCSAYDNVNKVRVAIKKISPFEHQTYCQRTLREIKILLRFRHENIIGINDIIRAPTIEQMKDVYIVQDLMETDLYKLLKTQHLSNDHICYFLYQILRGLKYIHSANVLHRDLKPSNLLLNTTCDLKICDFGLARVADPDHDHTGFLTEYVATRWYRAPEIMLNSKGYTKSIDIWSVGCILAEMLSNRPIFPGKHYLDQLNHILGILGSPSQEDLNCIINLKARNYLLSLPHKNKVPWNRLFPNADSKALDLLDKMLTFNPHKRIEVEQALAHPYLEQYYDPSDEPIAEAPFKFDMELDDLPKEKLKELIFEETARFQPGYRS
# Casein kinase I isoform delta (Homo sapiens), sequence (P48730 whole entry, looked up, canonical isoform): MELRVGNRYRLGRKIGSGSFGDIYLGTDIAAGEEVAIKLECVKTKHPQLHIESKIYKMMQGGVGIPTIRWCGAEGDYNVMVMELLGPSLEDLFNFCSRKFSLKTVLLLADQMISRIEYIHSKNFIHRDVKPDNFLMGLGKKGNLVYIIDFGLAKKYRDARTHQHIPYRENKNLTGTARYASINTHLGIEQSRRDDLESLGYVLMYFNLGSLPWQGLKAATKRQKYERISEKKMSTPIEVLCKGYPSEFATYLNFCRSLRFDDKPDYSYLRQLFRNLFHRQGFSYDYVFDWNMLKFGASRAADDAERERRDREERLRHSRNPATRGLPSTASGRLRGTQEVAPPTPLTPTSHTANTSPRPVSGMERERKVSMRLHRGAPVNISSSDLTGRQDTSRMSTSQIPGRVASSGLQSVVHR
smiles,measurement,setting,value
C[C@]12CC[C@@H]3c4ccc(O)cc4CC[C@H]3[C@@H]1C[C@H]1OC(=O)C[C@]12O,ΔTm,[1],-0.2 °C
same,ΔTm,[2],0.7 °C
same,ΔTm,[3],0.32 °C
same,ΔTm,[4],0.78 °C
same,ΔTm,[5],0.29 °C
same,ΔTm,[6],0.5 °C
CC1CCN(C(=O)[C@H](CCn2cccc2C#N)NS(=O)(=O)c2cccc3[nH]ccc23)CC1,ΔTm,[1],0.43 °C
same,ΔTm,[2],0.31 °C
same,ΔTm,[3],0.54 °C
same,ΔTm,[4],0.64 °C
same,ΔTm,[5],0.72 °C
same,ΔTm,[6],-0.11 °C
CN(C)C(=O)Cn1cc(-c2nc(C3(c4ccc(-c5cnc(N)nc5)cc4)CC3)no2)cn1,ΔTm,[1],0.7 °C
same,ΔTm,[2],0.53 °C
same,ΔTm,[3],0.13 °C
same,ΔTm,[4],-0.37 °C
same,ΔTm,[5],0.16 °C
same,ΔTm,[6],1.51 °C
Cn1nc(-c2ccc(C(N)=O)cc2)c2ccccc2c1=O,ΔTm,[1],0.66 °C
same,ΔTm,[2],0.13 °C
same,ΔTm,[3],0.57 °C
same,ΔTm,[4],-0.19 °C
same,ΔTm,[5],0.56 °C
same,ΔTm,[6],0.43 °C
Cc1cc2c(ncn2C2(C)CN(C(=O)c3ccn(CC4CCN([C@H]5C=CCCCC5)CC4)c3)C2)c(N)n1,ΔTm,[1],0.14 °C
same,ΔTm,[2],1.09 °C
same,ΔTm,[3],-0.14 °C
same,ΔTm,[4],-0.26 °C
same,ΔTm,[5],0.62 °C
same,ΔTm,[6],-1 °C
Cn1cc(Nc2nccc(N3CC4CCC(C3)N4C(=O)[C@@H]3CC3(F)F)n2)cn1,ΔTm,[1],1.98 °C
same,ΔTm,[2],2.84 °C
same,ΔTm,[3],0.33 °C
same,ΔTm,[4],0.6 °C
same,ΔTm,[5],0.56 °C
same,ΔTm,[6],8.08 °C
CC(C)(C)OC(=O)CN(Cc1ccc(Cl)cc1)Cc1ccc([N+](=O)[O-])s1,ΔTm,[1],0.48 °C
same,ΔTm,[2],0.83 °C
same,ΔTm,[3],0.3 °C
same,ΔTm,[4],-0.54 °C
same,ΔTm,[5],0.12 °C
same,ΔTm,[6],-1.37 °C
COc1cc(Nc2cnc(C#N)c(O[C@H](C)CN(C)C)n2)ncc1-c1cnn(C)c1,ΔTm,[1],3.91 °C
same,ΔTm,[2],0.23 °C
same,ΔTm,[3],2.14 °C
same,ΔTm,[4],3.03 °C
same,ΔTm,[5],0.5 °C
same,ΔTm,[6],1.18 °C
Cc1[nH]c2c(N3CCCCC3)c(-c3ccccc3)nn2c(=O)c1-c1ccc(O)cc1,ΔTm,[1],0.05 °C
same,ΔTm,[2],0.91 °C
same,ΔTm,[3],1.23 °C
same,ΔTm,[4],-0.79 °C
same,ΔTm,[5],0.43 °C
same,ΔTm,[6],-0.38 °C
CCN1C(=O)/C(=C(\NC2CCN(C)CC2)c2ccc3c(c2)OCO3)c2cc(C(C)=O)ccc21,ΔTm,[1],0.4 °C
same,ΔTm,[2],0.54 °C
same,ΔTm,[3],1.8 °C
same,ΔTm,[4],0.62 °C
same,ΔTm,[5],0.05 °C
same,ΔTm,[6],0.02 °C
CCCN1CCC(C#N)(NC(=O)[C@H](CC(C)(C)C)NC(=O)N2CCOCC2)CC1,ΔTm,[1],-0.4 °C
same,ΔTm,[2],1.07 °C
same,ΔTm,[3],0.1 °C
same,ΔTm,[4],-0.32 °C
same,ΔTm,[5],-0.1 °C
same,ΔTm,[6],-0.11 °C
Clc1ccccc1C(c1ccccc1)(c1ccccc1)n1ccnc1,ΔTm,[1],-1.2 °C
same,ΔTm,[2],-1.88 °C
same,ΔTm,[3],-0.72 °C
same,ΔTm,[4],-2.38 °C
same,ΔTm,[5],-0.79 °C
same,ΔTm,[6],-2.33 °C
CNC(=O)c1cccc(-c2ccc3c(N4CCOC[C@@H]4C)nc(N4CCOC[C@@H]4C)nc3n2)c1,ΔTm,[1],0.83 °C
same,ΔTm,[2],0.33 °C
same,ΔTm,[3],0.36 °C
same,ΔTm,[4],0.51 °C
same,ΔTm,[5],0 °C
same,ΔTm,[6],0.91 °C
CCO[C@@H](Cc1ccc(OCCc2ccc(OS(C)(=O)=O)cc2)cc1)C(=O)O,ΔTm,[1],0.03 °C
same,ΔTm,[2],0.41 °C
same,ΔTm,[3],-0.31 °C
same,ΔTm,[4],-0.58 °C
same,ΔTm,[5],0.21 °C
same,ΔTm,[6],0.09 °C
CC(C)NC(=O)[C@H]1CCC[C@H]1Nc1nc(Nc2ccc(CN(C)C)cc2)ncc1Br,ΔTm,[1],6.63 °C
same,ΔTm,[2],1.87 °C
same,ΔTm,[3],0.87 °C
same,ΔTm,[4],0.23 °C
same,ΔTm,[5],1.81 °C
same,ΔTm,[6],14.5 °C
N=C(N)NCCC[C@H](NC(=O)C(c1ccccc1)c1ccccc1)C(=O)NCc1ccc(CNC(N)=O)cc1,ΔTm,[1],-0.28 °C
same,ΔTm,[2],0.46 °C
same,ΔTm,[3],0.29 °C
same,ΔTm,[4],-0.57 °C
same,ΔTm,[5],0.19 °C
same,ΔTm,[6],0.09 °C
CS(=O)(=O)NC(=O)CCC/C=C\C[C@H]1C(=O)C[C@@H](O)[C@@H]1/C=C/[C@@H](O)COc1ccccc1,ΔTm,[1],-0.33 °C
same,ΔTm,[2],0.46 °C
same,ΔTm,[3],-0.2 °C
same,ΔTm,[4],0.54 °C
same,ΔTm,[5],0.01 °C
same,ΔTm,[6],-0.19 °C
Cc1cc(OCCC(C)(C)O)cc(C)c1-c1ccc(F)c2c1CC[C@H]2Oc1ccc2c(c1)OC[C@H]2CC(=O)O,ΔTm,[1],-2.63 °C
same,ΔTm,[2],-3.73 °C
same,ΔTm,[3],-1.62 °C
same,ΔTm,[4],-4.17 °C
same,ΔTm,[5],-8.53 °C
same,ΔTm,[6],-3.22 °C
COc1ccc(CSc2nnc(-c3ccc4ncsc4c3)o2)cc1C(F)(F)F,ΔTm,[1],-6.63 °C
same,ΔTm,[2],0.54 °C
same,ΔTm,[3],-10.2 °C
same,ΔTm,[4],-9.01 °C
same,ΔTm,[5],-8.68 °C
same,ΔTm,[6],1.22 °C
CN1CCN(C(=O)c2ccc3cc2OCCOCCNc2ccn4ncc-3c4n2)CC1,ΔTm,[1],1.92 °C
same,ΔTm,[2],0.81 °C
same,ΔTm,[3],0.3 °C
same,ΔTm,[4],0 °C
same,ΔTm,[5],0.5 °C
same,ΔTm,[6],3.85 °C
CNc1nc(Nc2ccc(C(=O)N3CCOCC3)cc2OC)ncc1Cl,ΔTm,[1],0.4 °C
same,ΔTm,[2],0.09 °C
same,ΔTm,[3],-0.01 °C
same,ΔTm,[4],-0.95 °C
same,ΔTm,[5],0.36 °C
same,ΔTm,[6],3.14 °C
O=C(Nc1ccccc1C(=O)O)c1cc(S(=O)(=O)c2ccccc2)ccc1Cl,ΔTm,[1],0.07 °C
same,ΔTm,[2],1.6 °C
same,ΔTm,[3],0.6 °C
same,ΔTm,[4],0.85 °C
same,ΔTm,[5],0.86 °C
same,ΔTm,[6],1.09 °C
CC[C@@H](C(=O)OC)n1c(=O)c2ccccc2n(Cc2cn(C)c3cccc(C)c23)c1=O,ΔTm,[1],-0.76 °C
same,ΔTm,[2],0.06 °C
same,ΔTm,[3],0.32 °C
same,ΔTm,[4],-0.47 °C
same,ΔTm,[5],0.23 °C
same,ΔTm,[6],-0.05 °C
CC(=O)N(CCN(C)C)c1ccc(N/C(=C2\C(=O)Nc3cc(Cl)ccc32)c2ccccc2)cn1,ΔTm,[1],8.38 °C
same,ΔTm,[2],3.16 °C
same,ΔTm,[3],2.87 °C
same,ΔTm,[4],11.3 °C
same,ΔTm,[5],0.38 °C
same,ΔTm,[6],7.54 °C
Cc1cc(Cn2c(N3CC4(CNC4)C3)nc3cc(Cl)cc(N4CCN(C)CC4)c32)cc(C)c1F,ΔTm,[1],-0.24 °C
same,ΔTm,[2],0.2 °C
same,ΔTm,[3],0.39 °C
same,ΔTm,[4],-1.71 °C
same,ΔTm,[5],0.34 °C
same,ΔTm,[6],0.08 °C
O=C(Cc1ccccc1)Nc1nnc(N2C[C@H]3C[C@@H]2CN3c2cccnn2)s1,ΔTm,[1],0.09 °C
same,ΔTm,[2],0.52 °C
same,ΔTm,[3],-0.12 °C
same,ΔTm,[4],-0.33 °C
same,ΔTm,[5],0.33 °C
same,ΔTm,[6],-0.14 °C
